Usually inhibition stands for the relative decrease from the control value, in per cent.

Experiment [1] is described as follows: NFkB reporter suppression in cystic fibrosis bronchial cells – cell-based, uHTS hits, panel, cytotoxicity readout, dose response (AID 624344). Particulars: CF bronchial epithelial cells, PAF-induced NFkB reporter inhibition, with PAF, run 1; at 79 µM (top of the series) unless noted.
Experiment in experiment [2]: as above
Particulars: CF bronchial epithelial cells, PAF-induced NFkB reporter inhibition, with PAF, run 2; at 79 µM (top of the series) unless noted.

Experiment [3] addresses Tumor necrosis factor receptor superfamily member 10B (Homo sapiens) (UniProt O14763). Kind of experiment: viability loss of caspase-8 NB7 cells with TRAIL – with/without TRAIL, luminescence panel, confirmation (AID 651596). The following applies: NB7 neuroblastoma + caspase-8, TRAIL sensitization, NB7 Caspase-8, with TRAIL, mean of runs, at 10 µM, stronger effect = higher value.
Experiment in experiment [4]: as above
Particulars: NB7 neuroblastoma + caspase-8, without TRAIL, NB7 Caspase-8, without TRAIL, mean of runs, at 10 µM.

Experiment [5] in a line: HIF-2a driven luciferase blockers, single dose – luminescence, 786-0 RCC cells, confirmation (AID 651580;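 active means mean inhibition across four replicates of at least 40 percent at the single tested concentration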). The following applies: HIF-2a luciferase reporter luminescence, overnight, at 18.8 µM, stronger effect = higher value. On the technique in general: In a reporter assay the amount or activity of a reporter protein is the signal.
Experiment [6] can be described thus: HIF-1a luciferase reporter signal reduction – MiaPaCa-2 cells, single concentration, counter-screen for HIF-2a inhibitor project, confirmation (AID 651589;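 active means mean inhibition of the reporter signal across four replicates at the single tested dose of 50% or more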). Particulars: MiaPaCa-2 HIF-1a luciferase reporter, desferoxamine, overnight; at 18.8 µM; stronger effect = higher value.

The other results are listed elsewhere or left out. Activity calls are given as the source filed them. Unless noted, no stated cut-off is given here; in the data, active means activity above about 50%; inactive means the rest.

Chain of Tumor necrosis factor receptor superfamily member 10B (Homo sapiens) (O14763 whole entry, looked up): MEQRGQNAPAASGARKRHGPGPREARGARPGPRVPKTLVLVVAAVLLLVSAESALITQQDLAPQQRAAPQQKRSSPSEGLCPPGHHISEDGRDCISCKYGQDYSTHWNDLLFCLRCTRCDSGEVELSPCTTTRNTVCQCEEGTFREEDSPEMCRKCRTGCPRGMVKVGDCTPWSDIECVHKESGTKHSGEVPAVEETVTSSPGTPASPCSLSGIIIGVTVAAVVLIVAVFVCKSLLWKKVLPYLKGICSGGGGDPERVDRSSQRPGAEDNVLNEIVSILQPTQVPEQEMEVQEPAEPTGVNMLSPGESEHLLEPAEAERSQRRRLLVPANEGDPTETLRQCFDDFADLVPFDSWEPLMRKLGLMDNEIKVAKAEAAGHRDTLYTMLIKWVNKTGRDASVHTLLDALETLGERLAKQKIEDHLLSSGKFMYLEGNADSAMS

For `Cc1c(-c2ccccc2)oc2c(C(=O)N3CCN(c4ccc([N+](=O)[O-])cc4)CC3)cccc2c1=O`, the inhibition in experiment [1] was 105%; in experiment [2] it was 93.8%.
As to `Cn1ncc2c(O/N=C(\N)c3ccc(C(C)(C)C)cc3)ncnc21`, the inhibition in experiment [1] was 101%; in experiment [2], 112%. Moreover, the activity in experiment [3] was determined as 98.5%; in experiment [4] it was 98.8%.
As to `CCOC(=O)Oc1c(OC)cc(C(=O)O[C@@H]2C[C@@H]3CN4CCc5c([nH]c6cc(OC)ccc56)[C@H]4C[C@@H]3[C@H](C(=O)OC)[C@H]2OC)cc1OC`, the inhibition in experiment [1] was 54.6%; in experiment [2], 42.4%.
Regarding `CCS(=O)(=O)c1ncc(Cl)c(C(=O)Nc2ccccc2OC)n1`, the inhibition in experiment [1] stood at 95.8%; in experiment [2] it was 86%. For the same compound, the results for the activity in experiment [3] and in experiment [4] were 98.4% and 99%, respectively.
Turning to `O=C1NC(=S)N/C1=C/c1cccnc1`, the figures for the inhibition in experiment [1] and in experiment [2] were 97.5% and 103%, respectively.
As to `CCOc1ccc(-n2cc(-c3ccccc3)c3c(N4CCOCC4)ncnc32)cc1`, the inhibition in experiment [1] worked out at 112%; in experiment [2], 102%.
With `CN(C)/C=C/C(=O)c1ccc2noc(-c3ccccc3)c2c1`, the results for the inhibition in experiment [1] and in experiment [2] were 118% and 105%, respectively.
With `Cn1c(SC2=CS(=O)(=O)c3ccccc32)nc2ccccc21`, the results for the inhibition in experiment [1] and in experiment [2] were 101% and 102%, respectively.
For the compound `O=C(NCCC1=CCCCC1)c1coc(=O)c(Br)c1`, the inhibition in experiment [1] came to 79.7%; in experiment [2], 74.3%. The activity was 76.4% in experiment [3] and 22.7% in experiment [4].
Take `Cc1nn(-c2nccs2)c2c1C(=O)CC(C)(C)C2Br` (stereo not drawn): the inhibition is 108% in experiment [1] and 115% in experiment [2].
On the same counts, the results for `O=C(CCS(=O)(=O)c1ccccc1)N(CCCN1CCOCC1)c1nc2c(F)cccc2s1` are 97.5% and 95.9%.
For the compound `CCSc1nsc(NC(=O)Nc2cccc(OC)c2)n1`, the inhibition amounted to 102% in experiment [1] and 113% in experiment [2].
On to `N#CC(C#N)=C1SC(=Nc2ccccc2)C(=Nc2ccccc2)N1c1ccccc1`, for which the inhibition in experiment [1] is 98.5%; in experiment [2], 99.1%. Besides, the activity turned out to be 92.6% in experiment [3] and 83.6% in experiment [4].
As to `Cc1cccc(NC(=O)Nc2ccc(C#N)cc2)n1`, the values for the inhibition in experiment [1] and in experiment [2] were 103% and 113%, respectively.
In the case of `COc1ccccc1NS(=O)(=O)c1cccc(-n2c(O)c(C=Nc3ccccc3C(=O)O)c3ccccc3c2=O)c1`, the results for the inhibition in experiment [1] and in experiment [2] were 105% and 85%, respectively.
Consider `O=S(=O)(Nc1nc2ccccc2nc1N1CCN(c2ccccc2F)CC1)c1ccc(Cl)cc1`, for which the figures for the inhibition in experiment [1] and in experiment [2] were 96.7% and 111%, respectively.
For the compound `C=C1C(=O)O[C@@H]2[C@H]1CC[C@H](C)[C@]1(O)CCC(=O)[C@@]21C`, the inhibition in experiment [1] amounted to 101%; in experiment [2], 108%.
For `O=C(NCCc1ccc(F)cc1)c1coc(=O)c(Br)c1`, the inhibition in experiment [1] stood at 82%; in experiment [2], 83.4%.
On the same counts, the results for `Clc1ccc(CSc2nnc(-c3ccncc3)o2)cc1` are 102% and 83.7%.
As to `O=C(Nc1ccc([N+](=O)[O-])cc1)Nc1ccc(Cl)cc1F`, the inhibition in experiment [1] came out at 109%; in experiment [2], 101%.
`Cc1ccc(S(=O)(=O)Nc2cccc3cccnc23)c([N+](=O)[O-])c1`: the results for the inhibition in experiment [1] and in experiment [2] were 101% [at 39.5 µM] and 94.2% [at 39.5 µM], respectively.
In the case of `COc1ccc2cc3c(N)nn(C(=O)c4ccc(F)cc4)c3nc2c1`, the inhibition in experiment [1] is 90%; in experiment [2], 96.1%.
For the compound `Cc1cccc(N2CCN(C(=O)CCn3c(=S)[nH]c4cc5c(cc4c3=O)OCO5)CC2C)c1` (stereo not drawn), the inhibition in experiment [1] was 109%; in experiment [2], 93.9%.
Consider `Cc1cccc(N(Cc2cc(=O)[nH]c3ccccc23)C(=O)CCl)c1`, for which the figures for the inhibition in experiment [1] and in experiment [2] were 95.1% and 90.7%, respectively. In addition, the activity in experiment [3] was 98.3%; in experiment [4] it was 98.5%.
In the case of `Clc1ccc(Cn2ncc3c(N4CCN(c5ccccc5)CC4)ncnc32)cc1`, the inhibition in experiment [1] was found to be 109%; in experiment [2], 94.9%. Moreover, the results for the activity in experiment [3] and in experiment [4] were 69.5% and 66.8%, respectively.
As for `COc1cccc(-c2ccc3ncnc(NCc4cc(C)cs4)c3c2)c1`, the figures for the inhibition in experiment [1] and in experiment [2] were 106% and 116%, respectively.
For `Cc1nnnn1/C(=C\c1ccccc1)C(=O)OCC(=O)N1CC2(C)CC1CC(C)(C)C2` (stereo not drawn), the inhibition in experiment [5] is 62% (active); in experiment [6], 67.3% (active).
`CC(C)C[C@@H](CN1CCCC1CN1C(=S)NC[C@@H]1Cc1ccc(O)cc1)N1C[C@H](Cc2ccc(O)cc2)N(CC2CCCCCC2)C1=S` (stereo partly drawn): the results for the inhibition in experiment [1] and in experiment [2] were 116% and 101%, respectively. For the same compound, the values for the activity in experiment [3] and in experiment [4] were 18.3% and 52%, respectively.
`CC[C@@H](C)[C@H](NC(=O)CCc1c(C)c2cc3c4c(oc3c(C)c2oc1=O)CCCC4)C(=O)O`: the inhibition is 68.5% (active) in experiment [5] and 44.4% (inactive) in experiment [6].
As for `O=C1C=C(c2ccc(Cl)cc2)C(=O)N1Nc1ccccc1`, the inhibition in experiment [5] was 95.2% (active); in experiment [6], 41% (inactive).
The like results for `CCN1CCN(CCNC(=O)c2ccc3c(c2)NC(=O)/C(=C\c2cccc(Cl)c2)S3)CC1` were, in that order, -18.3% (inactive) and 108% (active).
On the same counts, the results for `CCOC(=O)C(=Cc1ccccc1OC)C(=O)OCC` are 57.5% (active) and 75.7% (active).
The like results for `CCN(CC)CCCC(C)n1c2nc(=O)[nH]c(=O)c-2nc2cc(Cl)ccc21` (stereo not drawn) were, in that order, 97.9% (active) and 50% (inactive).
Consider `COc1ccc2[nH]cc(C(=O)CCl)c2c1`, for which the values for the inhibition in experiment [1] and in experiment [2] were 96.8% and 99.6%, respectively. Further, the activity in experiment [3] was determined as 99.1%; in experiment [4], 99.2%.
For the compound `COc1ccc(-c2cc(-c3nc4ccccn4c3NCc3ccccc3)ccc2OC)cc1`, the inhibition in experiment [1] is 105%; in experiment [2] it was 96.6%. Further, the activity in experiment [3] came to 93.2%; in experiment [4] it was 88.6%.

The values above are taken from PubChem BioAssay.
